In PubChem BioAssay (NCI):
About 79,000 compounds went through this panel and 15% of them were active in at least one assay; those are over-represented in the sample as a whole. Active and inactive are the calls of the source. Cut-off read from the data, not from the text of the source: active = growth inhibition above about 70%; inactive = the rest.

Experiments:
[1] = NCI Yeast Anticancer Drug Screen. Data for the rad52 strain (AID 147);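 note: 0% = growth of vehicle-treated control cultures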; settings: S. cerevisiae rad52 mutant growth inhibition, hits give high values
In short: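 The repair-mutant yeast strain was incubated with compounds, then growth was read and inhibition derived relative to vehicle.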

[2] = NCI Yeast Anticancer Drug Screen. Data for the rad50EPP+ strain (AID 151);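 note: 0% = growth of vehicle-treated control cultures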; settings: S. cerevisiae rad50 mutant strain, hits give high values
In short: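 Vehicle-normalised growth inhibition; rad50EPP+ yeast strain, altered in DNA damage repair, compound-treated.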

[3] = NCI Yeast Anticancer Drug Screen. Data for the mgt1 strain (AID 153); settings: S. cerevisiae mgt1 mutant growth inhibition, hits give high values
In short: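 Vehicle-normalized growth inhibition is determined in mgt1 yeast, a strain selected for a defined alteration in DNA repair or cell cycle control.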

[4] = NCI Yeast Anticancer Drug Screen. Data for the rad50 strain (AID 155);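 note: 0% = growth of vehicle-only cultures of the same strain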; settings: S. cerevisiae rad50 strain growth inhibition, hits give high values
In short: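 Cells are treated with compound, grown, and their growth is then scored against vehicle-only cultures of the same repair-deficient yeast strain.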

[5] = NCI Yeast Anticancer Drug Screen. Data for the mec2-1 strain (AID 157); settings: S. cerevisiae mec2-1 strain, hits give high values
In short: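 Mutant yeast (mec2-1) grown with compound; growth inhibition relative to vehicle control reported.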

[6] = NCI Yeast Anticancer Drug Screen. Data for the rad14 strain (AID 159);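 note: 0% = growth of vehicle-treated control cultures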; settings: S. cerevisiae rad14 strain growth inhibition, hits give high values
In short: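 Readout: yeast growth inhibition, referenced to vehicle-only cultures. Strain bears a defined alteration in DNA damage repair.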

[7] = NCI Yeast Anticancer Drug Screen. Data for the sgs1 mgt1 strain (AID 161);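 note: 0% = growth of cultures given vehicle only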; settings: S. cerevisiae sgs1 mgt1 strain, hits give high values
In short: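 Compounds are added to genetically altered yeast, and growth is compared with cultures given vehicle alone to give percent inhibition.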

[8] = NCI Yeast Anticancer Drug Screen. Data for the CLN2oe strain (AID 163);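 note: 0% = growth of vehicle-only control cultures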; settings: S. cerevisiae CLN2oe strain, hits give high values
In short: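 Compounds are applied to yeast harbouring a defined cell-cycle control change; reduced growth compared with vehicle-treated controls gives the value.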

[9] = NCI Yeast Anticancer Drug Screen. Data for the cln2 rad14 strain (AID 165);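 note: 0% = growth equal to vehicle treated cultures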; settings: S. cerevisiae cln2 rad14 strain, hits give high values
In short: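 Readout is yeast growth inhibition versus vehicle-treated controls, using a strain with cln2 and rad14 alterations exposed to compound.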

[10] = NCI Yeast Anticancer Drug Screen. Data for the bub3 strain (AID 167); settings: S. cerevisiae bub3 mutant strain, hits give high values
In short: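 Part of a panel of yeast mutants defective in DNA damage repair or cell cycle regulation. Each strain is grown with compound, and inhibition is calculated relative to solvent-treated cultures.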

[11] = NCI Yeast Anticancer Drug Screen. Data for the wt2 strain (AID 169);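 note: 0% = growth of vehicle-treated yeast cultures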; settings: S. cerevisiae wt2 strain growth inhibition, hits give high values
In short: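 Against vehicle-treated controls, the growth of yeast exposed to each compound was compared, and the inhibition was recorded.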

[12] = NCI Yeast Anticancer Drug Screen. Data for the mlh1 strain (AID 171);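 note: 0% = growth of vehicle-treated control cultures of the same strain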; settings: S. cerevisiae mlh1 strain growth inhibition, hits give high values
In short: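 Measured: yeast growth. Reference: vehicle-treated controls. Organism: strain with a defined alteration affecting DNA damage repair or cell cycle control, treated with compound.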

[13] = NCI Yeast Anticancer Drug Screen. Data for the mlh1 rad18 strain (AID 175); settings: S. cerevisiae mlh1 rad18 strain growth inhibition, hits give high values
In short: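 Genetically defined yeast (DNA repair-deficient) exposed to compounds; growth inhibition determined relative to vehicle.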

[14] = NCI Yeast Anticancer Drug Screen. Data for the rad18 strain (AID 177); settings: S. cerevisiae rad18 mutant growth inhibition, hits give high values
In short: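 Vehicle-treated cultures served as the baseline for scoring compound-induced growth inhibition in DNA-repair-mutant yeast.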

[15] = NCI Yeast Anticancer Drug Screen. Data for the wt1 strain (AID 149);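 note: 0% = growth of vehicle-treated wt1 cultures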; settings: S. cerevisiae wt1 strain (SPY 50644) growth inhibition, hits give high values
In short: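 The wt1 strain was treated with compounds, and growth was compared with vehicle-treated cultures to give inhibition.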

[16] = NCI Yeast Anticancer Drug Screen. Data for the sgs1 strain (AID 173);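 note: 0% = growth of vehicle-only control cultures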; settings: S. cerevisiae sgs1 mutant, hits give high values
In short: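 Each compound was added to cultures of the altered yeast strain. Growth was recorded, and inhibition was derived by comparison with vehicle controls.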

[17] = at 5.0 µM (retest, dose inferred, filed as 0.5)
[18] = at 50.0 µM (retest, dose inferred, filed as 5.0)

Measured: growth inhibition

Cc1cccc2c1C1c3c(C)cccc3C(CC(=O)O)CC1CC2 (stereo unspecified)
inactive: [1]; at 1.2 µM 13% | [2]; at 1.2 µM 15% | [2]; at 3.7 µM 25% | [2]; at 11.0 µM 53% | [2]; at 33.0 µM 66% | [2]; at 100.0 µM 48% | [3]; at 1.2 µM 0% | [3]; at 3.7 µM 47% | [4]; at 1.2 µM 13% | [4]; [17] 22% | [5]; at 1.2 µM 5% | [5]; at 3.7 µM 61% | [5]; [17] 8% | [6]; at 1.2 µM 5% | [7]; [17] 11% | [8]; at 1.2 µM 16% | [9]; [17] 6% | [10]; at 1.2 µM 10% | [10]; [17] 6% | [11]; at 1.2 µM 5% | [11]; at 3.7 µM 60% | [12]; at 1.2 µM 6% | [13]; [17] 7% | [14]; at 1.2 µM 11% | [14]; at 3.7 µM 69%
active: [1]; at 3.7 µM 92% | [1]; at 11.0 µM 97% | [1]; at 33.0 µM 95% | [1]; at 100.0 µM 88% | [3]; at 11.0 µM 98% | [3]; at 33.0 µM 97% | [3]; at 100.0 µM 92% | [4]; at 3.7 µM 90% | [4]; at 11.0 µM 97% | [4]; at 33.0 µM 93% | [4]; [18] 96% | [4]; at 50.0 µM 99% | [4]; at 100.0 µM 85% | [5]; at 11.0 µM 98% | [5]; at 33.0 µM 96% | [5]; [18] 98% | [5]; at 50.0 µM 99% | [5]; at 100.0 µM 90% | [6]; at 3.7 µM 83% | [6]; at 11.0 µM 98% | [6]; at 33.0 µM 95% | [6]; at 100.0 µM 90% | [7]; [18] 98% | [7]; at 50.0 µM 99.5% | [8]; at 3.7 µM 90% | [8]; at 11.0 µM 99% | [8]; at 33.0 µM 94% | [8]; at 100.0 µM 88% | [9]; [18] 98% | [9]; at 50.0 µM 98.8% | [10]; at 3.7 µM 71% | [10]; at 11.0 µM 97% | [10]; at 33.0 µM 95% | [10]; [18] 96% | [10]; at 50.0 µM 98.8% | [10]; at 100.0 µM 87% | [11]; at 11.0 µM 98% | [11]; at 33.0 µM 96% | [11]; at 100.0 µM 90% | [12]; at 3.7 µM 71% | [12]; at 11.0 µM 98% | [12]; at 33.0 µM 97% | [12]; at 100.0 µM 90% | [13]; [18] 97% | [13]; at 50.0 µM 99.2% | [14]; at 11.0 µM 98% | [14]; at 33.0 µM 95% | [14]; at 100.0 µM 88%

COc1ccc(N=c2cc(-c3ccccc3)oc3ccccc23)cc1
inactive: [15]; at 1.2 µM 0% | [15]; at 3.7 µM 1% | [15]; at 11.0 µM 2% | [15]; at 33.0 µM 1% | [15]; at 100.0 µM -6% | [2]; at 1.2 µM -1% | [2]; at 3.7 µM -3% | [2]; at 11.0 µM -5% | [2]; at 33.0 µM -2% | [2]; at 100.0 µM 16% | [3]; at 1.2 µM 0% | [3]; at 3.7 µM 1% | [3]; at 11.0 µM -2% | [3]; at 33.0 µM 13% | [3]; at 100.0 µM -6% | [4]; at 1.2 µM 0% | [4]; at 3.7 µM 0% | [4]; [17] 11% | [4]; at 11.0 µM 1% | [4]; at 33.0 µM 0% | [4]; [18] 3% | [4]; at 50.0 µM 57.5% | [4]; at 100.0 µM -4% | [5]; at 1.2 µM -3% | [5]; at 3.7 µM -2% | [5]; [17] -4% | [5]; at 11.0 µM -3% | [5]; at 33.0 µM -4% | [5]; [18] 6% | [5]; at 50.0 µM 27.6% | [5]; at 100.0 µM -7% | [6]; at 1.2 µM -3% | [6]; at 3.7 µM -3% | [6]; at 11.0 µM 0% | [6]; at 33.0 µM -2% | [6]; at 100.0 µM -5% | [7]; [17] 1% | [7]; [18] 17% | [9]; [17] -7% | [9]; [18] -1% | [9]; at 50.0 µM 3.85% | [10]; at 1.2 µM -3% | [10]; at 3.7 µM -6% | [10]; [17] -1% | [10]; at 11.0 µM -1% | [10]; at 33.0 µM -4% | [10]; [18] -85% | [10]; at 100.0 µM -1% | [11]; at 1.2 µM 0% | [11]; at 3.7 µM -2% | [11]; at 11.0 µM -1% | [11]; at 33.0 µM -3% | [11]; at 100.0 µM -6% | [12]; at 1.2 µM 0% | [12]; at 3.7 µM -1% | [12]; at 11.0 µM -1% | [12]; at 33.0 µM -4% | [12]; at 100.0 µM -5% | [16]; at 1.2 µM -1% | [16]; at 3.7 µM 1% | [16]; at 11.0 µM -2% | [16]; at 33.0 µM -3% | [16]; at 100.0 µM -4% | [13]; [17] -2% | [13]; [18] 26% | [14]; at 1.2 µM -2% | [14]; at 3.7 µM 0% | [14]; at 11.0 µM -1% | [14]; at 33.0 µM -6% | [14]; at 100.0 µM -8%
active: [7]; at 50.0 µM 87.1% | [10]; at 50.0 µM 95.5% | [13]; at 50.0 µM 76.2%

COC(=O)/C(C#N)=C\NC(=S)C(N)=S
inactive: [1]; at 1.2 µM -6% | [1]; at 3.7 µM 24% | [2]; at 1.2 µM -24% | [2]; at 3.7 µM -24% | [2]; at 11.0 µM 2% | [2]; at 33.0 µM 64% | [3]; at 1.2 µM 9% | [3]; at 3.7 µM 21% | [4]; at 1.2 µM 12% | [4]; at 3.7 µM 30% | [4]; [17] 2% | [5]; at 1.2 µM -5% | [5]; at 3.7 µM 24% | [5]; [17] -1%
active: [1]; at 11.0 µM 86% | [1]; at 33.0 µM 99% | [1]; at 100.0 µM 98% | [2]; at 100.0 µM 97% | [3]; at 11.0 µM 79% | [3]; at 33.0 µM 99% | [3]; at 100.0 µM 98% | [4]; at 11.0 µM 90% | [4]; at 33.0 µM 98% | [4]; [18] 98% | [4]; at 50.0 µM 88.5% | [4]; at 100.0 µM 97% | [5]; at 11.0 µM 98% | [5]; at 33.0 µM 99% | [5]; [18] 99% | [5]; at 50.0 µM 93.2%
